Test [1] deals with CP260. The test can be described thus: qHTS profiling for inhibitors of Plasmodium falciparum proliferation (AID 504749). Also: nearly all actives have a fitted effect of over 60% in size. Also: potency is read from the fitted curve at half-maximal effect. The conditions noted are these: P. falciparum in erythrocytes, SYBR Green DNA, 72 h; series mostly up to 12.8 µM. Summed up:
(§1)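 Parasite proliferation within erythrocytes, 72 h exposure. Endpoint: SYBR Green I fluorescence after overnight lysis at room temperature. Controls: 0.29 uM artemisinin, DMSO.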
In general terms: Quantitative high-throughput screening tests each substance at several concentrations.

Test [2] concerns DIV17. The description is as above. The conditions noted are these: P. falciparum in erythrocytes, SYBR Green DNA, 72 h; series mostly up to 12.8 µM. In short, it runs like this: as §1
Test [3] deals with ICS. Described as above. The conditions noted are these: P. falciparum in erythrocytes, SYBR Green DNA, 72 h; series mostly up to 12.8 µM. In short, it runs like this: as §1
Test [4] concerns P93_24. The description is as above. The conditions noted are these: P. falciparum in erythrocytes, SYBR Green DNA, 72 h; series mostly up to 12.8 µM. Summed up: as §1
For test [5], the system named is TAB113. The test is described as above. The conditions noted are these: P. falciparum in erythrocytes, SYBR Green DNA, 72 h; series mostly up to 12.8 µM. Summed up:
as §1

Test [6] deals with W2. Described as above. The conditions noted are these: P. falciparum in erythrocytes, SYBR Green DNA, 72 h; series mostly up to 12.8 µM. Summed up: as §1
Test [7] can be described thus: S16 Schwann cell viability assay (CellTiter-Glo assay) (AID 624031). Also: nearly all actives have a fitted effect of over 70% in size. In short, it runs like this:
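This viability control uses native rat S16 Schwann cells grown in DMEM plus 10% FBS. After a 24 h compound treatment at 37 °C, CellTiter-Glo luminescence reports ATP content, scaled against DMSO-treated and cell-free wells.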
Background: ATP-based viability assays read luminescence as a measure of living cells.

Test [8] concerns CP250. The test can be described thus: qHTS profiling for inhibitors of Plasmodium falciparum proliferation (AID 504749). Also: nearly all actives have a fitted effect of over 60% in size. Also: potency is read from the fitted curve at half-maximal effect. The conditions noted are these: P. falciparum in erythrocytes, SYBR Green DNA, 72 h; series mostly up to 12.8 µM. In short, it runs like this: as §1
In test [9] the test system is Dd2. The test is described as above. The conditions noted are these: P. falciparum in erythrocytes, SYBR Green DNA, 72 h; series mostly up to 12.8 µM. In short, it runs like this:
as §1

Test [10] deals with AA1029. The description is as above. The conditions noted are these: P. falciparum in erythrocytes, SYBR Green DNA, 72 h; series mostly up to 12.8 µM. In short, it runs like this:
as §1

Test [11] deals with CP192. Described as above. The conditions noted are these: P. falciparum in erythrocytes, SYBR Green DNA, 72 h; series mostly up to 12.8 µM. Summed up: as §1
The subject of test [12] is ATS189. The test is described as above. The conditions noted are these: P. falciparum in erythrocytes, SYBR Green DNA, 72 h; series mostly up to 12.8 µM. In short, it runs like this:
as §1

The test system of test [13] is CP191. The description is as above. The conditions noted are these: P. falciparum in erythrocytes, SYBR Green DNA, 72 h; series mostly up to 12.8 µM. In short, it runs like this:
as §1

The subject of test [14] is CP215. The test is described as above. The conditions noted are these: P. falciparum in erythrocytes, SYBR Green DNA, 72 h; series mostly up to 12.8 µM. In short, it runs like this: as §1
For test [15], the system named is CP217. The test is described as above. The conditions noted are these: P. falciparum in erythrocytes, SYBR Green DNA, 72 h; series mostly up to 12.8 µM. In short, it runs like this: as §1
The subject of test [16] is CP247. The description is as above. The conditions noted are these: P. falciparum in erythrocytes, SYBR Green DNA, 72 h; series mostly up to 12.8 µM. In short, it runs like this:
as §1

The test system of test [17] is CP335. Described as above. The conditions noted are these: P. falciparum in erythrocytes, SYBR Green DNA, 72 h; series mostly up to 12.8 µM. Summed up:
as §1

Test [18] relates to P94_40. The test is described as above. The conditions noted are these: P. falciparum in erythrocytes, SYBR Green DNA, 72 h; series mostly up to 12.8 µM. In short, it runs like this:
as §1

Test [19] has as its system CP265. The description is as above. The conditions noted are these: P. falciparum in erythrocytes, SYBR Green DNA, 72 h; series mostly up to 12.8 µM. In short, it runs like this: as §1
In test [20] the test system is DFO2036. Described as above. The conditions noted are these: P. falciparum in erythrocytes, SYBR Green DNA, 72 h; series mostly up to 12.8 µM. In short, it runs like this:
as §1

Results filed as inconclusive are left out. Active and inactive are the calls of the source. Calls follow the shape of the dose curve; as a rule, active = well fitted curve in the direction sought with a large enough effect; inconclusive = small, poorly fitted or top-dose-only effect, or another doubt; inactive = no such curve, though single readings can be large; an effect the other way counts as inactive or inconclusive.

As to `CCOC(=O)Oc1c(OC)cc(C(=O)O[C@H]2C[C@H]3CN4CCc5c([nH]c6cc(OC)ccc56)[C@@H]4C[C@H]3[C@@H](C(=O)OC)[C@@H]2OC)cc1OC`, the Potency in [1] is 2.51 µM (active); in test [2], 5.73 µM (active); in test [3], 2.82 µM (active); in test [4] it was 3.98 µM (active); in [5], 3.98 µM (active); in test [6], 2.56 µM (active).

Take `O=C(O)[C@@H]1[C@@H]2C[C@H]3c4[nH]c5ccccc5c4CCN3C[C@@H]2CC[C@@H]1O`: the result in [7] was inactive. The Potency entry in test [8] and in [9] was “inactive” each time. In addition, the Potency in test [2] is 5.73 µM (active).

For the molecule `CCC(=O)OCC(=O)[C@@]1(OC(=O)CC)[C@H](C)C[C@@H]2[C@@H]3[C@H]([C@@H](O)C[C@@]21C)[C@]1(C)C=CC(=O)C=C1C[C@@H]3Cl`, in test [7], the call was inactive. The Potency entry in test [10] and in test [11] was “inactive” in each case. For the same molecule, the values for the Potency in [1], in test [3] and in test [6] were 3.98 µM (active), 1.12 µM (active) and 1.61 µM (active), respectively.

In the case of `C[C@H](CCC(=O)O)[C@H]1CC[C@@H]2[C@@H]3[C@@H](O)C[C@H]4C[C@@H](O)CC[C@@]4(C)[C@H]3CC[C@@]21C`, the call in [7] was inactive. In addition, the Potency entry in test [10], in test [12], in test [13], in test [11], in test [14] and in [15] was “inactive” in each case. For the same molecule, the Potency result in test [16], in [8], in test [1], in [17], in [2] and in test [9] was “inactive” each time. For the same molecule, the Potency entry in test [3], in test [4], in [18], in test [5] and in test [6] was “inactive” in each case.

In the case of `Cc1ccsc1/C=C\C1=NCCCN1C`, the outcome in [7] was inactive. Besides, the Potency result in test [10], in test [12], in test [13], in [11], in test [14] and in test [15] was “inactive” throughout. The Potency entry in [16], in [8], in [1], in [19], in [20] and in test [2] was “inactive” throughout. Moreover, the Potency result in test [9], in test [3], in [4], in [18], in test [5] and in [6] was “inactive” throughout.

Consider `CC1=C(C(=O)O)N2C(=O)[C@@H](NC(=O)[C@@H](N)c3ccc(O)cc3)[C@@H]2SC1`, for which the result in [7] was inactive. Also, the Potency result in test [10], in test [12], in test [13], in [11], in [14] and in test [15] was “inactive” each time. For the same molecule, the Potency result in test [16], in test [8], in test [1], in [19], in [17] and in [20] was “inactive” each time. In addition, the Potency result in test [2], in [9], in [3], in test [4], in test [18] and in test [5] was “inactive” throughout. In addition, the Potency entry in test [6] was “inactive”.

Regarding `CC1(C)[C@@H](OC(=O)CCC(=O)O)CC[C@@]2(C)[C@H]1CC[C@@]1(C)[C@H]2C(=O)C=C2[C@H]3C[C@](C)(C(=O)O)CC[C@]3(C)CC[C@@]21C`, the molecule was called inactive in test [7]. The Potency entry in test [10], in test [12], in test [13], in test [11], in test [14] and in test [15] was “inactive” each time. For the same molecule, the Potency entry in test [16], in test [8], in test [1], in [19], in [17] and in [20] was “inactive” throughout. Moreover, the Potency entry in test [2], in test [9], in test [3], in [4], in test [18] and in test [5] was “inactive” in each case. Further, in test [6], the Potency entry was “inactive”.

For `O=C(O)COCCN1CCN([C@@H](c2ccccc2)c2ccc(Cl)cc2)CC1`, the molecule was classed as inactive in test [7]. Also, the Potency entry in [10], in test [12], in [11], in test [14], in [15] and in [16] was “inactive” in each case. For the same molecule, the Potency entry in [8], in [1], in test [19], in [17], in test [20] and in test [9] was “inactive” throughout. In addition, the Potency entry in [18] and in test [5] was “inactive” each time. Besides, in test [6], the Potency was 4.55 µM (active).

For the origin of these results see PubChem BioAssay (NCATS).
